Experimental findings from PubChem BioAssay (EPA / NIEHS) are described below.

Where “and” joins values, the source holds several entries; their conditions need not be identical. Equal values may be shown once. Some structures have more than one record in an assay (separate samples or runs), and their calls can disagree. Calls of active or inactive are those of the source. Rule for the calls: active = hit-call score of the fitted dose curve at least 0.9, where 1 is the maximum; inactive = score below 0.9.

Read-out in this assay: ABC Transporter (ABCB11), ABCB11 (gene 8647)
Description: LTEA_HepaRG_ABCB11: Life Technologies and Expression Analysis (LTEA) Assay for ABC Transporter (ABCB11) using HepaRG (AID 2283463). As to conditions: mRNA level, 48 h; actives raise or lower the signal. The protocol:
LTEA_HepaRG is a cell based, multiplexed-readout assay that uses HepaRG, a human liver cell line, with measurements taken at 48 hours after chemical dosing on a 96-well plate.LTEA_HepaRG_ABCB11 is one of 102 assay component(s) measured in the LTEA HepaRG cell culture assay. It is a marker of Steatosis/NR mediated transport.Data from the assay component LTEA_HepaRG_ABCB11 was analyzed into 1 endpoint. This assay endpoint, LTEA_HepaRG_ABCB11, was analyzed with bidirectional fitting relative to DMSO as the negative control and baseline of activity. Using a type of inducible reporter, measures of mRNA induction for gain or loss-of-signal activity can be used to understand regulation of transcription factor activity. To generalize the intended target to other relatable targets, this assay endpoint is annotated to the transporter intended target family, where the subfamily is ABC transporter.
A total of 1060 chemcials from the ToxCast library were tested in eight-point concentration-response experiments. Cell culture and cytotoxicity assays were conducted at Thermo Fisher Scientific's Custom Services facility (Madison, WI). A single lot of human HepaRG cells (Thermo Fisher Scientific, Frederick, MD) was used for the cell culture experiments. 96-well format collagen type I coated plates of human HepaRG cells were prepared using established methods. Briefly, cryopreserved HepaRG cells were thawed, plated at a density of approximately 100,000 cells/well in HepaRG Thaw, Plate, and General Purpose media (HPRG770, Thermo Fisher Scientific), and incubated for 48 hours. 0.5% DMSO was selected as vehicle control to balance the requisite need of DMSO in HepaRG cultures to maintain differentiation (for example, baseline metabolism, proportions of hepatocytes vs. cholangiocytes), while enabling further hepatic receptor pathway activation (for example, PXR and CAR) in response to chemical exposure. 48 hours after plating, the culture medium was replaced with HepaRG Serum-Free Incudtion Media. Cells were exposed to each test chemical in duplicate and maintained in CO2 incubators for another 48 hours. Chemical plates were thawed to room temperature and 200x concentrations of treatment groups were prepared. 8-point conentration-reponse curves were made with the highest exposure at 100 uM, followed by half-log dilutions, all in 0.5% DMSO. Each test plate contained variouse controls, induction positive controls (1mM phenobarbital), cytotoxicity positive controls ([…] aflatoxin B1), vehicle controls (0.5% DMSO), and total lysis controls (0.5% DMSO). Cell morphology images were taken using an Essen IncuCyte FLR automated microscope, with six 96-well plates imaged in about 24 minutes. Images were captured and exported and JPEG files. Spent culture media was transfered to black-well plates for the LDH assay, and remaining media was sorted at -80 C for later use. Cells were treated with RLT buffer and frozen until shipped for gene expression analysis. Total RNA was isolated from the cell suspension in 75 uL of Buffer RLT (Qiagen, Germantown, MD 20874) by Quintiles/Expression Analysis (Durham, NC) using a custom isolation procedure. Total RNA from each plate well was transferred to a preamplification plate. Fluidigm's 96.96 Dynamic ArrayTM (Fluidigm, Amsterdam, the Netherlands) technology was used for gene expression analyses by quantitative reverse transcription polymerase chain reaction (qRT-PCR, performed by Quintiles/Expression Analysis, Durham, NC)89. Standard TaqManTM Assays (Applied Biosystems/ThermoFisher Scientific, Foster City, CA) were used to assess the expression of 93 genes selected based on their selectivity and sensitivity to important hepatic receptors known to be modulated by environmental chemicals; importance in human hepatocyte functionality; and hepatotoxicity. […]
For `CCOc1cc(Oc2ccc(C(F)(F)F)cc2Cl)ccc1[N+](=O)[O-]`, the AC50 is 19.1 µM (active).
As to `COC(=O)c1ccccc1C(=O)OC`, the result was inactive.
Regarding `COc1ccc(C(c2ccc(OC)cc2)C(Cl)(Cl)Cl)cc1`, the half-maximal activity concentration (AC50) was 86.7 µM (active).
For `C=CCC1=C(C)C(OC(=O)C2C(C=C(C)C)C2(C)C)CC1=O` (stereo not given), the AC50 was 64.8 µM (active) and 79.9 µM (active) and 19 µM (active).
Same read-out and setting: under `CC(C)Oc1cc(-n2nc(C(C)(C)C)oc2=O)c(Cl)cc1Cl` stands 58.8 µM (active).
As to `CCCCOC(=O)c1ccccc1C(=O)OCCCC`, the compound was classed as inactive.
Regarding `CO/C=C(/C(=O)OC)c1ccccc1Oc1cc(Oc2ccccc2C#N)ncn1`, the concentration at half-maximal activity (AC50) is 45.4 µM (active) and 63 µM (active) and 40.5 µM (active).
Still for that read-out and setting: with `Cc1c(F)c(F)c(COC(=O)C2C(/C=C(\Cl)C(F)(F)F)C2(C)C)c(F)c1F` (stereo not given) the figure was 50 µM (active).
For `Oc1ccccc1-c1ccccc1`, the result was inactive.
With `O=C(O)COc1nc(Cl)c(Cl)cc1Cl`, the concentration at half-maximal activity (AC50) was 23.2 µM (active).
Same read-out and setting: with `C=CC1(C)OC(=O)N(c2cc(Cl)cc(Cl)c2)C1=O` (stereo not given) the figure was 38.3 µM (active).
On to `CCOP(=S)(OCC)SCn1c(=O)oc2cc(Cl)ccc21`, for which the compound was called inactive.
On to `O=C(O)c1nc(Cl)ccc1Cl`, for which the result was inactive.
With `CON(C)C(=O)Nc1ccc(Cl)c(Cl)c1`, the half-maximal activity concentration (AC50) is 43.1 µM (active).
`CCCN(CCC)c1c([N+](=O)[O-])cc(S(N)(=O)=O)cc1[N+](=O)[O-]`: the AC50 was 82 µM (active) and the compound was classed as inactive.
With `Fc1ccc(Oc2ccnc3cc(Cl)cc(Cl)c23)cc1`, the concentration at half-maximal activity (AC50) is 89.8 µM (active).
Turning to `OC(c1ccc(Cl)cc1)(c1cncnc1)c1ccccc1Cl` (stereo not given), the concentration at half-maximal activity (AC50) is 89.4 µM (active).
On to `CC(Oc1ccc(Cl)cc1Cl)C(=O)O` (stereo not given), for which the call was inactive.
Regarding `CC(C)(C)c1ccc(CSc2cnn(C(C)(C)C)c(=O)c2Cl)cc1`, the AC50 was 2.21 µM (active).
Regarding `CCCCC(CC)COC(=O)c1ccccc1C(=O)OCC(CC)CCCC` (stereo not given), the result was inactive.
Turning to `COc1nc(NC(C)C)nc(NC(C)C)n1`, the compound was called inactive.
For the compound `O=C(Nc1ccccc1)Nc1ccnc(Cl)c1`, the AC50 is 26.5 µM (active).
As for `CCNc1nc(Cl)nc(NCC)n1`, the outcome was inactive.
Consider `C=CCC1=C(C)[C@@H](OC(=O)[C@@H]2[C@@H](C=C(C)C)C2(C)C)CC1=O`, for which the AC50 is 50 µM (active).
Turning to `CCc1nn(C)c(C(=O)NCc2ccc(C(C)(C)C)cc2)c1Cl`, the half-maximal activity concentration (AC50) was 0.877 µM (active).
Turning to `CCOC(=O)C(Cl)Cc1cc(-n2nc(C)n(C(F)F)c2=O)c(F)cc1Cl` (stereo not given), the call was inactive.
Consider `COC(=O)N(OC)c1ccccc1COc1ccn(-c2ccc(Cl)cc2)n1`, for which the concentration at half-maximal activity (AC50) was 38.4 µM (active).
`CCOC(=O)CC(SP(=S)(OC)OC)C(=O)OCC` (stereo not given): the compound was called inactive.
Still for that read-out and setting: with `CCCCNC(=O)n1c(NC(=O)OC)nc2ccccc21` the entry was “inactive”.
Still for that read-out and setting: under `CNC(=S)S` stands “inactive”; under `CCNc1nc(Cl)nc(NC(C)C)n1`, “inactive”.
As for `COC(=O)C=C(C)OP(=O)(OC)OC`, the AC50 is 21.4 µM (active).
For the compound `Cc1ccc(-c2c(Cl)nc(C#N)n2S(=O)(=O)N(C)C)cc1`, the AC50 was 36.4 µM (active).
As for `C#CCOS(=O)OC1CCCCC1Oc1ccc(C(C)(C)C)cc1` (stereo not given), the AC50 was 23.2 µM (active).
On to `CS/C(C)=N/OC(=O)N(C)SN(C)C(=O)O/N=C(\C)SC`, for which the half-maximal activity concentration (AC50) was 33.6 µM (active).
Take `CC1=C(C(=O)Nc2ccccc2)SCCO1`: the AC50 was 50 µM (active).
For `CC1COC(Cn2cncn2)(c2ccc(Oc3ccc(Cl)cc3)cc2Cl)O1` (stereo not given), the concentration at half-maximal activity (AC50) is 11.2 µM (active).
Regarding `COc1cnc(OC)n2nc(NS(=O)(=O)c3c(OCC(F)F)cccc3C(F)(F)F)nc12`, the result was inactive.
With `CN(C)C(=S)SSC(=S)N(C)C`, the outcome was inactive.

For orientation: AC50 means the midpoint of the concentration-response curve, whichever way the signal moves.
